HPGD inh = HPGD (human) dehydrogenase inhibition; P15428; actives 4.3% (n = 150,000); AID 894; purified HPGD, NADH fluorescence kinetic, PGE2 substrate; Potency, µM, without a hit: top-dose activity change, negative = inhibition, actives largely listed as inhibitors; active means well fitted inhibition curve with a large enough effect, not every such curve was filed as active; inconclusive means small, poorly fitted or top-dose-only effect, or another doubt; inactive means no such curve, though single readings can be large or run the other way
Target sequence (P15428 whole entry, looked up): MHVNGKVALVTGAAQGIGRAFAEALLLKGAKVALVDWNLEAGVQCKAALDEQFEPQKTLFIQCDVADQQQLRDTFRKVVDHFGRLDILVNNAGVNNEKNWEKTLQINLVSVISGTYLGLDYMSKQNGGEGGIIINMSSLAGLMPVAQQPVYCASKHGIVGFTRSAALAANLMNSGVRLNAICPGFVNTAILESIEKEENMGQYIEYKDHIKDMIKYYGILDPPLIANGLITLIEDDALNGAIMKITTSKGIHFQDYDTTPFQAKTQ
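20 nM HPGD preincubated 15 min at room temperature with compound in 50 mM Tris-HCl pH 8, 0.01% Tween 20. Started with 1 mM NAD+ and 30 uM prostaglandin E2; NADH fluorescence (360/450 nm) read 5 times over 30-s intervals, last minus first.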
NPSR antagonist = neuropeptide S receptor (human) antagonism, cAMP; Potency, µM (highest dose often 38.3 µM), for inactives: at the top dose activity change, negative = inhibition, usual class: inhibitors; actives 1% (n = 220,000); CHO-NPSR cells, cAMP TR-FRET, antagonist mode; AID 1461; further: nearly all actives have a fitted effect of over 50% in size
Target sequence (Q6W5P4 whole entry, looked up): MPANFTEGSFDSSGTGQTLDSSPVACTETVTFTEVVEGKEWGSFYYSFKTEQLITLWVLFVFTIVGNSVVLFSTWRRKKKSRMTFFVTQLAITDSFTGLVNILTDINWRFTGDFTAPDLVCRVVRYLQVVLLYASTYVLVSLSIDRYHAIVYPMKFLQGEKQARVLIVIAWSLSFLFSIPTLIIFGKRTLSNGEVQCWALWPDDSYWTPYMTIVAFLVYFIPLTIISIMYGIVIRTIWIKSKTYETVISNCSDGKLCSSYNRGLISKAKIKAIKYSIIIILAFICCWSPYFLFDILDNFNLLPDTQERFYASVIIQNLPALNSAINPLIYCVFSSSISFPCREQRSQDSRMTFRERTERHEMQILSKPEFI
Tau fluor counter = counter-screen for tau fibril formation inhibitors | tau K18 P301L Alexa594 fluorescence, heparin fibrillization | Potency, µM (series often up to 57.7 µM), for inactives: at the highest dose activity change, negative = decrease | AID 1463 | actives 0.93% (n = 280,000); further: nearly all actives have a fitted effect of over 55% in size
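Human tau K18 P301L (15 uM unlabeled, 0.24 uM Alexa 594-labeled) in 100 mM sodium acetate pH 7 with 20 uM heparin, 6 hr at 37 C. ThT 30 uM added, 1 hr ambient; Alexa 594 FP and total fluorescence read at 555/632 nm.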
ALDH1A1 block = ALDH1A1 (human) enzyme inhibition; P00352; Purified ALDH1A1, NADH fluorescence, propionaldehyde substrate; Potency, µM (highest dose often 75.3 µM), inactives show top-dose activity, negative = inhibition, actives largely listed as inhibitors; actives 7.3% (n = 220,000); AID 1030; active means well fitted inhibition curve with a large enough effect, not every such curve was filed as active; inconclusive means small, poorly fitted or top-dose-only effect, or another doubt; inactive means no such curve, though single readings can be large or run the other way;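 further: plate controls were no enzyme wells and a reference inhibitor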
Tau fibril ThT = blocks human tau fibril formation measured by thioflavin T; recombinant tau K18 P301L, heparin-induced fibrillization, ThT fluorescence; P10636; Potency, µM (titrated, usually from 57.4 µM), for the others: at the top dose activity, negative = inhibition, actives largely listed as inhibitors; actives 2.1% (n = 270,000); further: nearly all actives have a fitted effect of over 55% in size
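Using a mix of unlabeled (15 uM) and Alexa 594-labeled (0.24 uM) tau K18 P301L, heparin-triggered fibrillization over 6 hr at 37 C was scored by ThT fluorescence.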
Tau FP inhib = blocks human tau fibril formation measured by polarization; actives 0.39% (n = 280,000); K18 P301L tau heparin fibrillization, Alexa594 FP, 6 h; P10636; AID 1468; Potency, µM (highest dose often 57.7 µM), inactives show at the top dose activity, negative = inhibition, actives largely listed as inhibitors; further: nearly all actives have a fitted effect of over 55% in size
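Human tau K18 […] P301L fragment, 15 uM unlabeled plus 0.24 uM Alexa 594-labeled tau (final), with compound and 20 uM heparin in 100 mM sodium acetate pH 7; 6 hr at 37 C, then Alexa 594 FP read.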
Numbers without * were called inactive; u = inconclusive; x = not tested or not shown; [ ] = remark or other dose. This is a sample that favours compounds with a hit; in the whole collection about 9.5% have one here. Unless noted, the call rests on the fitted dose curve; in most records, active means well fitted curve in the direction sought with a large enough effect; inconclusive means small, poorly fitted or top-dose-only effect, or another doubt; inactive means no such curve, though single readings can be large; an effect the other way counts as inactive or inconclusive. Unless noted, on the % scale 0 is the no-effect control and ±100 the full control effect; potency means the concentration at half of the fitted maximal effect.

SMILES	HPGD inh	NPSR antagonist	Tau fluor counter	ALDH1A1 block	Tau fibril ThT	Tau FP inhib
Nc1nnc(N2CCCCCC2)s1	-12%	-3%[46.1 µM]	-5%	4%	-7%	6%
Cc1ccc(C#N)c(SCc2ccccc2F)n1	x	4%	-23%	x	-8%	-10%
COc1cc2c(cc1OC)C(C1C(=O)CCCC1=O)N(C(=O)CCl)CC2 (stereo unspecified)	-8%	17%	7%	u	1%	-2%
CSC1=NC(=O)/C(=C/c2ccc(SC)cc2)S1	x	-46%	-12%	u	u	u
O=C(CSc1nnnn1C1CC2CCC1C2)Nc1ccnc2ccccc12 (stereo unspecified)	u	3%[46.1 µM]	-21%	2.5µM*	-2%	-14%
CN(O)/C=C1\C(=O)Nc2ccccc21	-15%	u	-20%	u	u	u
CCCc1c(C(=O)NNc2ccc(C)cc2)cnn1-c1ccccc1	x	12%	u	14µM*	u	-12%
COC(=O)c1ccc(/C=N/OCC(=O)NC2CCCCCCC2)cc1	28µM*	u	-4%	-4%	-15%	u
COc1ccc(-c2nc3c4ccccc4n(CC(=O)N4CCN(c5ccccc5OC)CC4)c(=O)n3n2)cc1	x	x	-16%	x	u	-9%
Cc1[nH]n(-c2ccccc2)c(=O)c1N=Nc1nccs1	-8%	-14%[46.1 µM]	-28%	-3%	13µM*	8%
CC(=O)[C@]1(O)CC[C@@H]2[C@H]3C[C@@H](C)C4=CC(=O)CC[C@@]4(C)C3[C@@H](O)C[C@]21C (stereo partly specified)	-18%	x	x	u	x	x
CCCc1c(C(=O)Nc2cc(C)on2)cnn1-c1ccccc1	x	6%	0%	18µM*	-6%	14%
O=C(Nc1ccc(N2CCN(C(=O)c3cccs3)CC2)c(Cl)c1)c1ccco1	-5%	-24%[46.1 µM]	u	28µM*	u	-2%
Cc1ccc(C(=O)Nc2c(C(=O)NCc3ccc(Cl)cc3)sc3nc(C)cc(C)c23)cc1	x	x	-15%	x	-1%	-8%
C=C1C(=O)C=C2CN(C(=O)c3ccccc3)[C@@](Cc3ccc(F)cc3)(C(=O)OC)[C@@H]12	16µM*	1.6µM*	-27%	-1%	u	u
COc1ccc(CCNC(=O)CO/N=C/c2cc3c(cc2Br)OCO3)cc1OC	x	-18%	-1%	4%	-6%	11%
CC1CCC2C(=O)N3CCCC3C(=O)N2C1c1ccc(Br)cc1 (stereo unspecified)	x	x	-11%[11.6 µM]	0%[13.5 µM]	-10%[11.5 µM]	2%[11.6 µM]
O=C(O)CN1CCCCC1	x	-10%	3%	-4%	7%	1%
CC1CCCCC1NC(=O)c1ccc2c(c1)[nH]c(=O)n2C1CCCC1 (stereo unspecified)	-10%	-17%[46.1 µM]	3%	14µM*	-6%	-3%
CCOC(=O)C1C(c2cc(OC)c(O)c(OC)c2)NC(=S)NC1(O)C(F)(F)F (stereo unspecified)	-4%	27%	-2%	10%	-2%	3%
CCC(Oc1ccccc1)C(=O)Nc1ccccc1OCc1cc(=O)n2ccccc2n1 (stereo unspecified)	x	x	-7%	x	11%	-16%
CC1(C)CC(=O)C(C(C2=C(O)CC(C)(C)CC2=O)c2cccnc2)C(=O)C1 (stereo unspecified)	-7%	-2%[46.1 µM]	4%	14µM*	u	3%
FC(F)(F)c1cnc(NNC(=S)Nc2ccccc2Cl)c(Cl)c1	x	-12%[46.1 µM]	u	1.5µM*	u	u
O=c1[nH]c2cc3c(cc2cc1CN(Cc1nnnn1C1CCCC1)C1CCCC1)OCCO3	-5%	u	-10%	u	u	-8%
COc1ccc(N2CC(NC(=O)c3c(F)cccc3Cl)CC2=O)cc1OC (stereo unspecified)	x	x	-3%	x	-5%	-2%
SMILES	HPGD inh	NPSR antagonist	Tau fluor counter	ALDH1A1 block	Tau fibril ThT	Tau FP inhib
O=C1NN(c2ccccc2)C(=O)/C1=C\c1ccc(-c2cc([N+](=O)[O-])ccc2O)o1	x	18%	7.9µM*[quencher]	u	3.5µM*	u
COc1ccc(OC)c(C2C(C#N)=C(N)Oc3c2c(C)nn3-c2cccc(Cl)c2)c1 (stereo unspecified)	-25%	-16%[46.1 µM]	u	u	13µM*	-1%
C/C(=N/Nc1ccc([N+](=O)[O-])cc1)c1ccc(C)cc1C	x	-21%	10µM*[quencher]	-5%	4.5µM*	u
O=C(NCC1(N2CCOCC2)CCCCC1)c1cccc(S(=O)(=O)N2CCc3ccccc3C2)c1	x	-31%	-16%	3%	-3%	-3%
CCCCCCC#CC1C=CC(OC(=O)OCC)C(COC(=O)OCC)O1 (stereo unspecified)	x	x	-8%[11.6 µM]	4µM*	u	u
Cn1cc(/C=C2/SC(=O)N(c3ccccc3)C2=O)c2ccccc21	-9%	-12%[46.1 µM]	-17%	13%	6%	5%
CCCCCCS(=O)[C@H]1CS(=O)(=O)C[C@@H]1S(=O)CCCCCC (stereo partly specified)	13µM*	4%[46.1 µM]	4%	u	-16%	-10%
COCCNC(=O)CSc1nc2ccccc2c(=O)n1CCC(=O)NCCc1ccc(OC)c(OC)c1	x	6%	-8%	14µM*	-4%	4%
CCOCCc1nn2c(=O)cc(COC(=O)c3ccccc3NC(=O)c3cccs3)nc2s1	x	x	-2%	x	4%	-2%
CN(C)CCCn1cnc2cc(Cl)c(Cl)cc21	0%	x	x	-3%[13.5 µM]	x	x
O=C(CSCc1ccco1)c1ccc(Cl)s1	20µM*	-12%[46.1 µM]	-11%	u	u	-5%
O=C1CC(c2ccco2)Cc2nc(NCC3CCCO3)ncc21 (stereo unspecified)	-6%	-5%[46.1 µM]	3%	u	3%	-3%
Cc1ccc(N2C(=O)CSC23C(=O)N(CC(=O)NC2CCCCC2)c2ccccc23)cc1C (stereo unspecified)	x	x	-1%	x	2%	-2%
CC(C)CC(NC(N)=O)C(=O)Nc1ccc2c(c1)OCO2 (stereo unspecified)	x	3%	-27%	18µM*	u	6%
COC(=O)CSc1nnc(-c2ccco2)n1Cc1ccco1	-20%	2%[46.1 µM]	-3%	14µM*	-5%	-4%
O=C1/C(=C/c2ccccc2O)SC(=S)N1Cc1cccnc1	2.8µM*	11%	-10%	7.5µM*	u	-15%
C=C1CSc2nc(=O)c3c4c(sc3n21)CCCC4	14µM*	-5%[46.1 µM]	1%	-15%	u	7%

Screens: PubChem, National Center for Advancing Translational Sciences (NCATS)
